Measured values: article PMC7862700, “An all-to-all approach to the identification of sequence-specific readers for epigenetic DNA modifications on cytosine”

What was measured:
Test in all cases: DAPPL (digital affinity profiling via proximity ligation, sequencing); 10 mM Tris-HCl pH 7.5, 50 mM NaCl, 1 mM DTT, 4% glycerol, room temperature, 30 min; GST-TFs on glutathione beads, 16-mer random dsDNA library, 0.1% formaldehyde crosslink after washing; high values mean tight binding
Conditions in all cases: protein: recombinant; tags: N-terminal GST; dsDNA, one strand shown
FLI1 = biological target: T1, FLI1 (Homo sapiens, UniProt Q01543 1-452)
T1 sequence: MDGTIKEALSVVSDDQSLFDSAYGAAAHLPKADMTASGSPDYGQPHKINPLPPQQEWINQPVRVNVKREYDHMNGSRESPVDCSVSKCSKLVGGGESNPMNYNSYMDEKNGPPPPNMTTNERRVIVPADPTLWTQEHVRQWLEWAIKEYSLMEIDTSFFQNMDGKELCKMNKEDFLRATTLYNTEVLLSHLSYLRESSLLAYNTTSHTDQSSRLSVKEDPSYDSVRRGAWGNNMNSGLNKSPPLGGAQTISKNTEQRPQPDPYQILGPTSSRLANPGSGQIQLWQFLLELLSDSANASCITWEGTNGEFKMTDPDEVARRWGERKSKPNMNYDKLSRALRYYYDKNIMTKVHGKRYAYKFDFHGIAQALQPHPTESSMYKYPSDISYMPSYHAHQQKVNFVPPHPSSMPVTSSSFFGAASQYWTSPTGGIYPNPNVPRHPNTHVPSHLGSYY
Outline: (§1)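 Human transcription factors fused to GST were expressed in yeast, captured on glutathione beads, given DNA barcodes and pooled with a GST-only negative control. Pools were incubated with 200 nmole of a 16-mer random double-stranded DNA library in Tris/NaCl/DTT/glycerol buffer at room temperature for 30 min. They were then washed, crosslinked with 0.1% formaldehyde, proximity-ligated (BsaI/T4 ligase, 1 h, 37 °C), PCR-amplified and sequenced on an Illumina NextSeq500. Binding signal is each 6-mer's read frequency for a factor divided by its frequency for the GST control.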

ELK1 = biological target: T2, ELK1 (Homo sapiens, UniProt P19419 1-428)
T2 sequence: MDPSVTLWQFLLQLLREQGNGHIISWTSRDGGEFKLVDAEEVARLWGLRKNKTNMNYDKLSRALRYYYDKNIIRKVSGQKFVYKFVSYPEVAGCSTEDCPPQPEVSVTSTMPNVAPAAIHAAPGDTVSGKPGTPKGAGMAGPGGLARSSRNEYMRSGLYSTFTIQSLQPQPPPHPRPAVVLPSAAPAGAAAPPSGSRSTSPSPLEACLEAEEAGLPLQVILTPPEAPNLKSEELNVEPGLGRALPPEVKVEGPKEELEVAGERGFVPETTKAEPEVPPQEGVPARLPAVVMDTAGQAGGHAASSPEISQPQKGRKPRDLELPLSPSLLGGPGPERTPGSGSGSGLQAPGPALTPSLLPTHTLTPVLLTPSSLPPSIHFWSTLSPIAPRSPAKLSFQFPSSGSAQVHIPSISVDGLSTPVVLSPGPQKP
Outline: as §1

GABPA = biological target: T3, GABPA (Homo sapiens, UniProt Q06546 1-454)
T3 sequence: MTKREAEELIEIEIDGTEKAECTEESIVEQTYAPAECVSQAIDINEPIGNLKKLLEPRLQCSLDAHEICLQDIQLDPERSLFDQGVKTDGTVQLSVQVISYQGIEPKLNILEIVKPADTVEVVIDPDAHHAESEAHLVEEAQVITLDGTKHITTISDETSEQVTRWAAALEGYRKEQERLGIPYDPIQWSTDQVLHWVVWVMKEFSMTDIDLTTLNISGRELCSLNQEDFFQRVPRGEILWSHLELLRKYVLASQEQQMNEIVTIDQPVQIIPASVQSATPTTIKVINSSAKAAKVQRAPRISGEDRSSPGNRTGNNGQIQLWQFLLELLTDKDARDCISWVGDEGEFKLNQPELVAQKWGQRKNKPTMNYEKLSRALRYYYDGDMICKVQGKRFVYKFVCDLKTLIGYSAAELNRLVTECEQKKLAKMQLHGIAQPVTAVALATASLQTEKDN
Outline: as §1

ERG = biological target: T4, ERG (Homo sapiens, UniProt P11308 1-479)
T4 sequence: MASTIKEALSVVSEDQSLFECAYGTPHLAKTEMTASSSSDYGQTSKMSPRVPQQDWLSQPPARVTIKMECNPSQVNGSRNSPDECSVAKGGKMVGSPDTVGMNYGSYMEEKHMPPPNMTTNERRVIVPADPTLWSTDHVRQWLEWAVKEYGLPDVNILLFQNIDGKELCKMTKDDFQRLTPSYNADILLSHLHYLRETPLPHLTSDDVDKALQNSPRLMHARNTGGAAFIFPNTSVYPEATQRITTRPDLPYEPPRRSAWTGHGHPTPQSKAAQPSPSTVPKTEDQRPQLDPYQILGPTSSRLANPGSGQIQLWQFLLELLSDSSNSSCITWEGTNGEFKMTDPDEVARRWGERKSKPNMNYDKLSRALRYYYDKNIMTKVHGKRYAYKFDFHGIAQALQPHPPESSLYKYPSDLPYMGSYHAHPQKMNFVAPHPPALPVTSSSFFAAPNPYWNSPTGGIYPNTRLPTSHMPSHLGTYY
Outline: as §1

ELF1 = ELF1 (Homo sapiens, UniProt P32519 1-619)
Sequence of ELF1 (P32519 whole entry): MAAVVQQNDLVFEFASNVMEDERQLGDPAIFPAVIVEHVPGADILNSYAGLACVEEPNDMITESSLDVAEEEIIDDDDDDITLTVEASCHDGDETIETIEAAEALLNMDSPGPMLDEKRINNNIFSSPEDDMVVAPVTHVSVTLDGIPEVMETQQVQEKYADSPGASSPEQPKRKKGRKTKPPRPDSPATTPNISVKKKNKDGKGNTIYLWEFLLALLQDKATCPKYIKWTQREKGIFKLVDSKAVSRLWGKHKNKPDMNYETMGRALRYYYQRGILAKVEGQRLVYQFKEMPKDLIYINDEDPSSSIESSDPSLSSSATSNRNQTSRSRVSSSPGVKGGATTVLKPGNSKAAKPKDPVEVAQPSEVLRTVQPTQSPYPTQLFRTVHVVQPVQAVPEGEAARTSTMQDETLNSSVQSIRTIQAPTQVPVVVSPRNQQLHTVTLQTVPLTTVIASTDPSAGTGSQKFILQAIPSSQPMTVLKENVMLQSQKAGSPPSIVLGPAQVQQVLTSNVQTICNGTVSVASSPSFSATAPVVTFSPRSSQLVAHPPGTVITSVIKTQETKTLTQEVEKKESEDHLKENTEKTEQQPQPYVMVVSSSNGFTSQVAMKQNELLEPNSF
Outline: as §1

EHF = biological target: T5, EHF (Homo sapiens, UniProt Q9NZC4 1-300)
T5 sequence: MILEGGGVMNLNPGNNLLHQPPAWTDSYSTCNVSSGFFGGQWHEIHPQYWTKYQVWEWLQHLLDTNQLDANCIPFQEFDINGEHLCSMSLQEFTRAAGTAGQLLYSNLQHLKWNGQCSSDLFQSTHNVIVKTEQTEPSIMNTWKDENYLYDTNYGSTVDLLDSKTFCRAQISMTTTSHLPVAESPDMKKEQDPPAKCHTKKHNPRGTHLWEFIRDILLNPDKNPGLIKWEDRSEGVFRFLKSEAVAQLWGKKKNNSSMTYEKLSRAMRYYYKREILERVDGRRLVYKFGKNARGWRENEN
Outline: as §1

SPI1 = SPI1 (Homo sapiens, UniProt P17947 1-270)
Outline: as §1

SPIB = SPIB (Homo sapiens, UniProt Q01892 1-262)
Sequence of SPIB (Q01892 whole entry): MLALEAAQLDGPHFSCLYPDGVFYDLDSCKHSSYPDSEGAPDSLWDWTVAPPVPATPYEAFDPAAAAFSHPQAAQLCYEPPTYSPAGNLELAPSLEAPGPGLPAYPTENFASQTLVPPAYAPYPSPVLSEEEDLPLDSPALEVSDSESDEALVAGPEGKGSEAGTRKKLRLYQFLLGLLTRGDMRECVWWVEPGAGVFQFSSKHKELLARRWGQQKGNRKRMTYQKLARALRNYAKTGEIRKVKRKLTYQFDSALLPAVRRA
Outline: as §1

ELK3 = biological target: T6, ELK3 (Homo sapiens, UniProt P41970 1-407)
T6 sequence: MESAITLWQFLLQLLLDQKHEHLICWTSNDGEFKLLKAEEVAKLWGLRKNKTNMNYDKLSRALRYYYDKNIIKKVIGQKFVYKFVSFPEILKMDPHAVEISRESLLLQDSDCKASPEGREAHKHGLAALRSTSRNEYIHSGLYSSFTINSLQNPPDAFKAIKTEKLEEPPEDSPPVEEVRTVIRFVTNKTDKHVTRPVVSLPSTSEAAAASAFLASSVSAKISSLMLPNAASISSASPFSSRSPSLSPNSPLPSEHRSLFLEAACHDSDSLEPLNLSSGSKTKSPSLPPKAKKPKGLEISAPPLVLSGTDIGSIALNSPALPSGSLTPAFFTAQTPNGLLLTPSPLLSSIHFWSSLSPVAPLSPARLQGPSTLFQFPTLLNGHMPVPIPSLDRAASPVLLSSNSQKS
Outline: as §1

FEV = biological target: T7, FEV (Homo sapiens, UniProt Q99581 1-238)
T7 sequence: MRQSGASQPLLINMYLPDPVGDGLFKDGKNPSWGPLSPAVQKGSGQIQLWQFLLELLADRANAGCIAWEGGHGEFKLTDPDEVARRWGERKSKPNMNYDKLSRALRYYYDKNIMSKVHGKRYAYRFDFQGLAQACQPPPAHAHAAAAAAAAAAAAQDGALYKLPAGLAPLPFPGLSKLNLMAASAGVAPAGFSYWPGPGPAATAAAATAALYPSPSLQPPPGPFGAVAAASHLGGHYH
Outline: as §1

ETV5 = ETV5 (Homo sapiens, UniProt P41161 1-510)
Sequence of ETV5 (P41161 whole entry): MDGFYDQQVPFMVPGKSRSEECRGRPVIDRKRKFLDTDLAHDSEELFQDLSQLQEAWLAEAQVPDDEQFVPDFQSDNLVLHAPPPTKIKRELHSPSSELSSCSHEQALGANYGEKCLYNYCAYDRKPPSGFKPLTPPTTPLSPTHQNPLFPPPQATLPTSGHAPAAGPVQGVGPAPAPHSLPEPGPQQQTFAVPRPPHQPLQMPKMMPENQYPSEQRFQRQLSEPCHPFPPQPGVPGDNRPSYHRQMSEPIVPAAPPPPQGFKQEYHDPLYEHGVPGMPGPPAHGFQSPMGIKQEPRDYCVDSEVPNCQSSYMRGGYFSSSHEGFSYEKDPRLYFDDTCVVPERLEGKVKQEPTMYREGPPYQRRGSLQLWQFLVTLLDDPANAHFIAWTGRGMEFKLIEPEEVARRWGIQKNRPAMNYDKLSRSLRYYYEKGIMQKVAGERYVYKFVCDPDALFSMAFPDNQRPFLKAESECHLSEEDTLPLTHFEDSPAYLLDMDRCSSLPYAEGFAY
Outline: as §1

SPIC = biological target: T8, SPIC (Homo sapiens, UniProt Q8N5J4 1-248)
T8 sequence: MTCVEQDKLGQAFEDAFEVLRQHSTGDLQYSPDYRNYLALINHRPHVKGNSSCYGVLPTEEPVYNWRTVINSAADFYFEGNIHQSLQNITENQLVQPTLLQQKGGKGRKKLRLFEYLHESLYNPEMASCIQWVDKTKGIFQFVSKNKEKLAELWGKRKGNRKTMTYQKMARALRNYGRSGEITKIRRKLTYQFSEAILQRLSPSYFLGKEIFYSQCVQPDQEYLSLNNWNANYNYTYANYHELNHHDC
Outline: as §1

ELF4 = ELF4 (Homo sapiens, UniProt Q99607 1-663)
Sequence of ELF4 (Q99607 whole entry): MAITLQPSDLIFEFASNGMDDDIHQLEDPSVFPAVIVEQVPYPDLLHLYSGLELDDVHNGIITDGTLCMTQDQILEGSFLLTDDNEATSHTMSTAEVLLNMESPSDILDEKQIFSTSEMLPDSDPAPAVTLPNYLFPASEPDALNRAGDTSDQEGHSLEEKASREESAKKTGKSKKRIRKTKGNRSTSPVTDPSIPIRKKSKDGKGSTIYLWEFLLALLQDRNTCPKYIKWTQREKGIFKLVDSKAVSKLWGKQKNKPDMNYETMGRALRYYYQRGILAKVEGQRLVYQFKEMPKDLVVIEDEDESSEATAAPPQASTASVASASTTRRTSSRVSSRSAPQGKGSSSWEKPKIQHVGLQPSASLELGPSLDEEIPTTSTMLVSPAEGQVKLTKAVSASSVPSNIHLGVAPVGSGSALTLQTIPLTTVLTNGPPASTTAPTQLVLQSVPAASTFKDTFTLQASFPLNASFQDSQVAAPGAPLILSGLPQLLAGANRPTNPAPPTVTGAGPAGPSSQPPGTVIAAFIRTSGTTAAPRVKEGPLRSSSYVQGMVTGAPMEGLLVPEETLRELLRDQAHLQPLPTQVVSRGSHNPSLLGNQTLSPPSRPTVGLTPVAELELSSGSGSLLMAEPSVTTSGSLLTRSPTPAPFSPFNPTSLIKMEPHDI
Outline: as §1

ELK4 = biological target: T9, ELK4 (Homo sapiens, UniProt P28324-2 1-405)
T9 sequence: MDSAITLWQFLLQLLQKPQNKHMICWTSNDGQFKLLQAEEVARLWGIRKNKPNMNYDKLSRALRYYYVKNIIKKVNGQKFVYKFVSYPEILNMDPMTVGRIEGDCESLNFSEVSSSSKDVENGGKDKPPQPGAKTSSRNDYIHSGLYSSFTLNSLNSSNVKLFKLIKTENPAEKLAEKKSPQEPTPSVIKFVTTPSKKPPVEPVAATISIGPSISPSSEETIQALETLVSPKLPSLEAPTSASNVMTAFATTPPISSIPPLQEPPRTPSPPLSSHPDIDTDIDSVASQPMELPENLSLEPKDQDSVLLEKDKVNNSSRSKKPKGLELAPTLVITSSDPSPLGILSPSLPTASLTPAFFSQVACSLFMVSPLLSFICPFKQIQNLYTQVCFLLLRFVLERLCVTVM
Outline: as §1

ETV2 = biological target: T10, ETV2 (Homo sapiens, UniProt O00321 1-342)
T10 sequence: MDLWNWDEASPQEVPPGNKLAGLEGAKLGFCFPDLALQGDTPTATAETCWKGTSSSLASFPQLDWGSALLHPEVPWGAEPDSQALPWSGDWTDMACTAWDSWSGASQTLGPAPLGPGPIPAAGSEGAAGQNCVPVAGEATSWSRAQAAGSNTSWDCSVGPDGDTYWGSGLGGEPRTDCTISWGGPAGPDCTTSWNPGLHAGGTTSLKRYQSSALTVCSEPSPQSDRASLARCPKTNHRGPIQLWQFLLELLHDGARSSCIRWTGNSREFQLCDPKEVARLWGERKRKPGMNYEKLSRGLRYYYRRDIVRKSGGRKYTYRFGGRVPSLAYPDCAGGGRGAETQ
Outline: as §1

ELF3 = biological target: T11, ELF3 (Homo sapiens, UniProt P78545 1-371)
T11 sequence: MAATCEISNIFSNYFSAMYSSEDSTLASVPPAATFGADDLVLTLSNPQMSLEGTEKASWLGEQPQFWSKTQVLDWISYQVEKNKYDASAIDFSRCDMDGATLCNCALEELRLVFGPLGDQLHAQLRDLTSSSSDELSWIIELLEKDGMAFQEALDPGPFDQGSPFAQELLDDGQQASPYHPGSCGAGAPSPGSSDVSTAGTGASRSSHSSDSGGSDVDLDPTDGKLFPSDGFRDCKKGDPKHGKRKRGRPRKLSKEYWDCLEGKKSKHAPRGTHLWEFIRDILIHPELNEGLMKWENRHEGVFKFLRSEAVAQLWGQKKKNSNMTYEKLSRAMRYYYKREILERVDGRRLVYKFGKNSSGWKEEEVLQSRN
Outline: as §1

ETV1 = ETV1 (Homo sapiens, UniProt P50549 1-477)
Sequence of ETV1 (P50549 whole entry): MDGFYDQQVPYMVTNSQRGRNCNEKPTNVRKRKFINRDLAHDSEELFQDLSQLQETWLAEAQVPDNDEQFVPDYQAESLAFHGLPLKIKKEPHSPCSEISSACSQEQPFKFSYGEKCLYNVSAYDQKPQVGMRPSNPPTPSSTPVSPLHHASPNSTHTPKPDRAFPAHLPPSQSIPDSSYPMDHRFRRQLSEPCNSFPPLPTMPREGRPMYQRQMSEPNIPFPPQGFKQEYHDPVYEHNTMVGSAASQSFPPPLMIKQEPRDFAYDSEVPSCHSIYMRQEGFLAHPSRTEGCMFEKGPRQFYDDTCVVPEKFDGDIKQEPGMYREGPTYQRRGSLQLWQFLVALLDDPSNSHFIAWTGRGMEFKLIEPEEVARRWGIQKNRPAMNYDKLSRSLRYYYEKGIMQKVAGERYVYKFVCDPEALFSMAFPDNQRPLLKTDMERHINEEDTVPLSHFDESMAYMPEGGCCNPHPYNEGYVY
Outline: as §1

Row | Sequence | binding signal (FLI1) | binding signal (ELK1) | binding signal (GABPA) | binding signal (ERG) | binding signal (ELF1) | binding signal (EHF) | binding signal (SPI1) | binding signal (SPIB) | binding signal (ELK3) | binding signal (FEV) | binding signal (ETV5) | binding signal (SPIC) | binding signal (ELF4) | binding signal (ELK4) | binding signal (ETV2) | binding signal (ELF3) | binding signal (ETV1)
1 | CCGGTA | 1.48 fold enrichment (6-mer frequency, TF over GST control) | 1.51 fold enrichment (6-mer frequency, TF over GST control) | 1.46 fold enrichment (6-mer frequency, TF over GST control) | 1.7 fold enrichment (6-mer frequency, TF over GST control) | 1.5 fold enrichment (6-mer frequency, TF over GST control) | 1.62 fold enrichment (6-mer frequency, TF over GST control) | 1.45 fold enrichment (6-mer frequency, TF over GST control) | 1.59 fold enrichment (6-mer frequency, TF over GST control) | 1.41 fold enrichment (6-mer frequency, TF over GST control) | 1.81 fold enrichment (6-mer frequency, TF over GST control) | 1.59 fold enrichment (6-mer frequency, TF over GST control) | 1.69 fold enrichment (6-mer frequency, TF over GST control) | 1.45 fold enrichment (6-mer frequency, TF over GST control) | 1.41 fold enrichment (6-mer frequency, TF over GST control) | 1.52 fold enrichment (6-mer frequency, TF over GST control) | 1.6 fold enrichment (6-mer frequency, TF over GST control) | 1.59 fold enrichment (6-mer frequency, TF over GST control)
2 | TGCACC | 1.12 fold enrichment (6-mer frequency, TF over GST control) | 1.16 fold enrichment (6-mer frequency, TF over GST control) | 1.25 fold enrichment (6-mer frequency, TF over GST control) | 1.09 fold enrichment (6-mer frequency, TF over GST control) | 1.2 fold enrichment (6-mer frequency, TF over GST control) | 1.25 fold enrichment (6-mer frequency, TF over GST control) | 1.16 fold enrichment (6-mer frequency, TF over GST control) | 1.15 fold enrichment (6-mer frequency, TF over GST control) | 1.16 fold enrichment (6-mer frequency, TF over GST control) | 1.23 fold enrichment (6-mer frequency, TF over GST control) | 1.12 fold enrichment (6-mer frequency, TF over GST control) | 1.14 fold enrichment (6-mer frequency, TF over GST control) | 1.19 fold enrichment (6-mer frequency, TF over GST control) | 1.3 fold enrichment (6-mer frequency, TF over GST control) | 1.13 fold enrichment (6-mer frequency, TF over GST control) | 1.21 fold enrichment (6-mer frequency, TF over GST control) | 1.13 fold enrichment (6-mer frequency, TF over GST control)
3 | GTACCT | 1.36 fold enrichment (6-mer frequency, TF over GST control) | 1.16 fold enrichment (6-mer frequency, TF over GST control) | 1.26 fold enrichment (6-mer frequency, TF over GST control) | 1.16 fold enrichment (6-mer frequency, TF over GST control) | 1.22 fold enrichment (6-mer frequency, TF over GST control) | 1.29 fold enrichment (6-mer frequency, TF over GST control) | 1.12 fold enrichment (6-mer frequency, TF over GST control) | 1.18 fold enrichment (6-mer frequency, TF over GST control) | 1.1 fold enrichment (6-mer frequency, TF over GST control) | 1.14 fold enrichment (6-mer frequency, TF over GST control) | 1.26 fold enrichment (6-mer frequency, TF over GST control) | 1.44 fold enrichment (6-mer frequency, TF over GST control) | 1.23 fold enrichment (6-mer frequency, TF over GST control) | 1.25 fold enrichment (6-mer frequency, TF over GST control) | 1.32 fold enrichment (6-mer frequency, TF over GST control) | 1.57 fold enrichment (6-mer frequency, TF over GST control) | 1.27 fold enrichment (6-mer frequency, TF over GST control)
